Results reported in the supplement of paper PMC12645437, “Orthogonal IMiD-Degron Pairs Induce Selective Protein Degradation in Cells” (ACS Chemical Biology, 2025).
The full ranking holds about 8,300 sequences; the median of “log2 fold change of degron read counts, EGFP-low vs EGFP+ sorted cells (limma voom), compound-induced degradation” is about -1.1, and the highest 2% start at about 3.2. The sample holds the highest values, similar sequences and a random draw of the others, so the mix is not that of the screen.

T1: CRBN, Q96SW2
T1 chain: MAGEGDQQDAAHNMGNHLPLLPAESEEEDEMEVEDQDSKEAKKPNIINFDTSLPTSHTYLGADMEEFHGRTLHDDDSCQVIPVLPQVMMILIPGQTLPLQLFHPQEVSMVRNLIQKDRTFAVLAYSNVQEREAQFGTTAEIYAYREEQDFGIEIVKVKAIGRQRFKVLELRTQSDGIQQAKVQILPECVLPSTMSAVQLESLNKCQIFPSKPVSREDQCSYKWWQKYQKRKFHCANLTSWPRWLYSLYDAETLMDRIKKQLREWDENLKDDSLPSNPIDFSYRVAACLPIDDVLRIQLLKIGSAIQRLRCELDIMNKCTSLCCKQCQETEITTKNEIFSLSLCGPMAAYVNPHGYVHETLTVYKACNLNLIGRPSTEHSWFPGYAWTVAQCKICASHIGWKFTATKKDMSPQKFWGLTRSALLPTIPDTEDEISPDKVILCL


Target: T1, CRBN, Q96SW2
Assay: log2 fold change of degron read counts, EGFP-low vs EGFP+ sorted cells (limma voom), compound-induced degradation; higher = more compound-induced degradation of the degron-EGFP fusion; degrons are variants of IKZF1/3 zinc finger 2; compound dose not given here
Conditions: Jurkat, 18 h
Protocol: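 Pooled library of 8380 IKZF3 ZF2 degron mutants (positions 146-167 varied within the IKZF3 130-189 degron; only the varied core is printed, flanks not printed) fused to EGFP with IRES-mCherry, lentivirally expressed in Jurkat cells. mCherry+ cells were treated with one IMiD compound for 18 h (dose not stated) and FACS-sorted into EGFP-low and EGFP+ populations. Degron sequences were counted by NGS, and log2FC (EGFP-low vs EGFP+) was estimated by limma voom over 3 biological replicates.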

[1] = compound: compound 19 (5-tert-butyl-thalidomide)
[2] = compound: compound 22 (5-morpholino-thalidomide)
[3] = compound: compound 33 (diphenyl IMiD analogue)
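Further: pooled lentiviral library of zinc finger degron-EGFP fusions in mCherry-positive Jurkat cells, FACS-sorted after compound exposure, with degron abundance counted by next-generation sequencing.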

Row | Sequence | log2 fold change of degron read counts [1] | log2 fold change of degron read counts [2] | log2 fold change of degron read counts [3] | log2 fold change of degron read counts (compound: thalidomide)
1 | FRCPICGHKFTQKGNLLRHIKL [46F_47R_49P_50I_52G_53H_54K_55F_67L_, Q9UKT9] | -2.46 | -2.78 | -1.61 | -1.55
2 | FSCNQCGRMFTQKGNLLRHIKL [46F_47S_49N_50Q_52G_53R_54M_55F_67L_, Q9UKT9] | -2.45 | -3.15 | -2.32 | -2.79
3 | FHCNQCGHKFTQKGNLLRHIKL [46F_47H_49N_50Q_52G_53H_54K_55F_67L_, Q9UKT9] | -2.56 | -3.05 | -2.84 | -2.45
4 | FDCPICGRRFTQKGNLLRHIKL [46F_47D_49P_50I_52G_53R_54R_55F_67L_, Q9UKT9] | 2.15 | 0.908 | 1.08 | 2.66
5 | LCCNQCGFHCTQKGNLLRHIKL [46L_47C_49N_50Q_52G_53F_54H_55C_67L_, Q9UKT9] | -2.15 | -2.61 | -1.7 | -1.96
6 | FDCSVCGHPFTQKGNLLRHIKL [46F_47D_49S_50V_52G_53H_54P_55F_67L_, Q9UKT9] | -1.84 | -2.36 | -2.33 | -1.9
7 | FKCDVCGAYFTQKGNLLRHIKL [46F_47K_49D_50V_52G_53A_54Y_55F_67L_, Q9UKT9] | -2.99 | -3.36 | -3.07 | -2.83
8 | FECDVCGADFTQKGNLLRHIKL [46F_47E_49D_50V_52G_53A_54D_55F_67L_, Q9UKT9] | -3.21 | -3.19 | -1.99 | -2.31
9 | FWCPICGRPFTQKGNLLRHIKL [46F_47W_49P_50I_52G_53R_54P_55F_67L_, Q9UKT9] | 2.01 | 0.778 | 1.24 | -0.187
10 | FWCPQCGAKFTQKGNLLRHIKL [46F_47W_49P_50Q_52G_53A_54K_55F_67L_, Q9UKT9] | 1.29 | 2.33 | -0.101 | -0.258
11 | FKCEICGAQFTQKGNLLRHIKL [46F_47K_49E_50I_52G_53A_54Q_55F_67L_, Q9UKT9] | 0.105 | -2.17 | -1.89 | -0.0845
12 | FVCEICGAQFTQKGNLLRHIKL [46F_47V_49E_50I_52G_53A_54Q_55F_67L_, Q9UKT9] | 0.913 | 2.56 | 2.86 | 3.22
13 | FGCEICGAQFTQKGNLLRHIKL [46F_47G_49E_50I_52G_53A_54Q_55F_67L_, Q9UKT9] | 3.48 | 2.64 | 1.18 | 1.14
14 | FCCEICGAQFTQKGNLLRHIKL [46F_47C_49E_50I_52G_53A_54Q_55F_67L_, Q9UKT9] | 3.18 | 2.58 | 2.74 | 2.27
15 | FNCEICGAQFTQKGNLLRHIKL [46F_47N_49E_50I_52G_53A_54Q_55F_67L_, Q9UKT9] | 2.88 | 1.44 | 0.527 | 0.564
16 | FACEICGAQFTQKGNLLRHIKL [46F_47A_49E_50I_52G_53A_54Q_55F_67L_, Q9UKT9] | 3.66 | 2.38 | 1.15 | 1.07
17 | FTCDQCGASFTQKGNLLRHIKL [46F_47T_49D_50Q_52G_53A_54S_55F_67L_, Q9UKT9] | -1.41 | -1.1 | -0.521 | -1.39
18 | FRCEICGRAFTQKGNLLRHIKL [46F_47R_49E_50I_52G_53R_54A_55F_67L_, Q9UKT9] | -1.67 | -1.99 | 0.837 | 0.0765
